Experimental data published in PubChem BioAssay AID588405 (Sanford-Burnham Center for Chemical Genomics, 2011).
About 6,200 (1.7%) of roughly 360,000 compounds were called active. Many of the other results were omitted from the sample, so actives are more common in it than they were. A number with no mark means an inactive call.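 Rule for the calls: active = inhibition of at least 50% at 20 µM; inactive = the rest.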

Assay: inhibition of PEG-3 promoter activity – cell-based, HeLa, luciferase luminescence, primary screen (AID 588405)
Settings: HeLa PEG-Prom luciferase reporter, overnight, at 20 µM, active compounds read high

Compound	inhibition
C=CCC1(C#N)C(=S)NC(C)=C(C(=O)OCC)C1c1ccccc1 (configuration not stated)	3.78%
CCCCn1c(N)c(N2CCOCC2)c(=O)n(CC(=O)NCCc2ccccc2)c1=O	2.61%
COc1cccc(CNC(=O)Cc2csc(Nc3nc(=S)[nH]c4ccccc34)n2)c1	29.3%
CCN(c1ccccc1)S(=O)(=O)c1cccc(C(=O)NCc2ccccc2CN2CCOCC2)c1	-0.46%
CC1(Oc2ccccc2-c2ccno2)CCN(Cc2ccc(-c3ccccc3)o2)C1 (configuration not stated)	0.4%
CCOc1cc(N2CCOCC2)c(OCC)cc1NC(=O)COc1cccc2cccnc12	109% (active)
O=S(=O)(c1ccccc1)N1CCc2ccccc21	5.92%
CCc1ccc(OC2(C)CCN(CCOc3ccc(C)cc3)C2)cc1 (configuration not stated)	15.4%
CCCc1cc(=O)[nH]c(SCC(=O)N2C(C)CCCC2C)n1 (configuration not stated)	0.43%
CCN1C(=O)[C@@H]2[C@@H]3CN(S(=O)(=O)c4ccccc4C)[C@@H](c4ccc(Cl)cc4)[C@@H]3C(=O)C[C@@H]2C1=O	-51.1%
CC(C)Cn1c(N)c(C(=O)COC(=O)CN2C(=O)C3CC=CCC3C2=O)c(=O)n(C)c1=O (configuration not stated)	21.8%
OC(c1ccc(Cl)cc1)c1ncc(-c2ccc(Cl)cc2)[nH]1 (configuration not stated)	-29.5%
COc1ccc(CNC(=O)C[C@H]2C[C@H](C(=O)N3CCOCC3)[C@@]3(CCC4CCCC4)c4[nH]c5ccc(Cl)cc5c4CCN3C2=O)cc1OC	56.1% (active)
CN1C(=O)c2ccccc2C(C(=O)NCCCN2CCCC2)C1c1c[nH]c2ccccc12 (configuration not stated)	-1.25%
CC(C)(C)C(=O)NC(NC(=S)Nc1ccc(S(N)(=O)=O)cc1)C(Cl)(Cl)Cl (configuration not stated)	17%
COc1ccc(CNC(=O)C(c2ccc(O)cc2)N(Cc2ccco2)C(=O)c2snc(C(N)=O)c2N)cc1 (configuration not stated)	56.7% (active)
CCCn1c2ccccc2c2cnn(CC(=O)NCCCN3CCCCC3CC)c(=O)c21 (configuration not stated)	17.1%
CC(C)Cn1c(N)c(C(=O)COC(=O)C2CCCN2C(=O)c2cccs2)c(=O)n(C)c1=O (configuration not stated)	8.57%
CC1(C(=O)NCc2ccc3c(c2)OCO3)CCN1CCc1ccccc1 (configuration not stated)	-5.32%
O=C(CC(O)(C(F)(F)F)C(F)(F)F)Nc1ccc(Cl)c(Cl)c1	69.9% (active)
Nc1cccc(S(=O)(=O)Nc2ccc(SC(F)F)cc2)c1	8.83%

Compound	inhibition
CCCC[C@@H]1CN=C(N)N1CCCC	6.54%
N/C(=N/O)c1cccn1Cc1ccccc1[N+](=O)[O-]	3.69%
COc1ccc2cc(C(=O)NCC3CCCO3)[nH]c2c1 (configuration not stated)	-95.8%
COc1ccc(CC(=O)Nc2ccc(-c3nnc(-c4ccc(C)cc4)o3)cc2)cc1	51.2% (active)
COCCNC(=O)c1ccc(Cn2c(SCC(=O)NCC3CCCO3)nc3ccc(Br)cc3c2=O)cc1 (configuration not stated)	-11.8%
O=C(Nc1cccc2ccccc12)c1onc2c1CCCC2	-211%
CC1(C(=O)Nc2cccnc2)Cc2c(-c3ccccc3)ccnc2O1 (configuration not stated)	13.4%
CC1(C(=O)NS(=O)(=O)C2CC2)CCCN(C(=O)CSc2ccccc2)C1 (configuration not stated)	8.07%
CCc1ccc([C@@H]2CC(=O)[C@@H]3CN(S(=O)(=O)c4ccc(C)cc4)[C@H](c4ccc(Cl)cc4)C[C@@H]3N2S(=O)(=O)c2ccc(C)cc2)cc1	15.4%
Cc1ccc(N(Cc2cc(=O)[nH]c3ccccc23)C(=O)CCl)cc1	106% (active)
O=C(/C=C/[C@H]1O[C@@H](n2cnc3c(NC(=O)c4ccccc4)ncnc32)[C@H](O)[C@@H]1O)NCc1ccccc1	-2.88%
O=C(NCCCO)c1cc2c([nH]c3ccccc32)c(-c2ccc(F)cc2)n1	23.9%
Fc1cccc(Cc2c(-c3cccc(Cl)c3)nc3ccc(Br)cn23)c1	-153%
CNC(=O)C1CC(=O)N(c2ccc(OCC(=O)Nc3ccccc3C)cc2)C1 (configuration not stated)	-61.3%
CCc1nc2ccc(C(=O)Nc3ccc(OC)c(OC)c3)cn2c1N(C)C(=O)c1cccc(OC)c1	-9.49%
C[C@H]([C@@H](O)[C@@H](O)[C@@H](C)C(C)(C)C)[C@H]1CC[C@H]2C3CC[C@H]4C[C@H](OS(=O)(=O)O)[C@@H](OS(=O)(=O)O)C[C@]4(C)[C@H]3CC[C@]12C (some centres not stated)	6.06%
Clc1ccc(-c2cc(C3CCNCC3)[nH]n2)c(Cl)c1	58.7% (active)
Cc1ccc(CNC(=O)Nc2nnc([C@H]3C[C@H](O)[C@@H](CO)O3)s2)cc1	-6.3%
Cc1cccc2sc(N(CCCN(C)C)C(=O)CCS(=O)(=O)c3ccccc3)nc12	100% (active)
CC(C)CN(C(=O)COC(=O)c1ccc2ccccc2c1)c1c(N)n(Cc2ccccc2)c(=O)[nH]c1=O	86.1% (active)
CCN(CC)CCN(C(=O)c1ccc2c(c1)CCCC2)c1nc2c(OC)cccc2s1	-7.74%
